Reference: PubChem BioAssay
A number with no mark means an inactive call. Activity calls are given as the source filed them. Unless noted, no stated cut-off is given here; in the data, active means inhibition above about 30%; inactive means the rest.

Tests used:
[1] = molecular target: Nuclear receptor coactivator 3 (Homo sapiens) (UniProt Q9Y6Q9); experiment: NCOA3 GAL4-fusion reporter inhibition – cell-based, luminescence, quadruplicate, confirmation (AID 588792;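 active means mean inhibition over 43.08%, the solvent-only control mean plus 3 SD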;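 further: 0% = DMSO treated cells and 100% = gossypol at 36 µM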); details: HEK293 GAL4-SRC3 luciferase reporter, at 3.6 µM, stronger effect = higher value
[2] = system: transactivating tegument protein VP16 (Human herpesvirus 1), Gal4-VP16 luciferase reporter; experiment: repression of VP16-driven luciferase reporter – cell-based, luminescence, high throughput, counter-screen for SRC3 inhibitor project (AID 588794); details: mammalian cells, at 3.6 µM, stronger effect = higher value
[3] = molecular target: Nuclear receptor coactivator 1 (Homo sapiens) (UniProt Q15788); experiment: NCOA1 GAL4-fusion reporter inhibition – cell-based, luminescence, quadruplicate, confirmation (AID 588820;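 active means mean inhibition above 46.68%, the untreated control wells mean plus 3 SD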;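 further: 0% = DMSO wells and 100% = gossypol 36 µM treated wells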); details: HEK293 GAL4-SRC1 luciferase reporter, at 3.6 µM, stronger effect = higher value
[4] = repression of VP16-driven luciferase reporter – cell-based, luminescence, high throughput, counter-screen for SRC1 inhibitor project (AID 588824; in the data active means inhibition above about 25%); details: cell-based VP16 transactivation luciferase luminescence; at 3.6 µM; stronger effect = higher value
[5] = StAR promoter reporter inhibitors, counter-screen for LRH-1 inverse agonist project, cell-based, luminescence, high throughput (AID 651611; in the data active means inhibition above about 28%); details: StAR promoter luciferase reporter counterscreen, at 3.6 µM, stronger effect = higher value
[6] = molecular target: Nuclear receptor subfamily 5 group A member 2 (Homo sapiens) (UniProt O00482); experiment: NR5A2 activity suppression in reporter cells – cell-based, luminescence, confirmation (AID 651613; in the data active means inhibition above about 42%;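 further: HEK293T cells co-transfected with LRH-1 and StAR promoter luciferase reporter; 0% = vehicle wells and 100% = parental cells lacking receptor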); details: cell-based LRH-1 luciferase reporter, inverse agonism; at 3.6 µM; stronger effect = higher value
[7] = molecular target: Steroidogenic factor 1 (Homo sapiens) (UniProt Q13285); experiment: inverse agonism at SF1 nuclear receptor – cell-based, luminescence, high throughput, counter-screen for LRH-1 inverse agonist project (AID 651614; in the data active means inhibition above about 44%;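 further: cells cotransfected with StAR promoter reporter and SF1 expression vector; 0% = vehicle on cells with receptor and 100% = vehicle on cells lacking receptor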); details: cell-based SF1 luciferase reporter, at 3.6 µM, stronger effect = higher value
[8] = compounds suppressing VP16-driven luciferase signal – cell-based, luminescence, high throughput, counter-screen for LRH-1 inverse agonist project (AID 651615; in the data active means inhibition above about 33%); details: Gal4-VP16 luciferase reporter cells, at 3.6 µM, stronger effect = higher value

Nuclear receptor subfamily 5 group A member 2 (Homo sapiens), sequence (O00482 whole entry, looked up): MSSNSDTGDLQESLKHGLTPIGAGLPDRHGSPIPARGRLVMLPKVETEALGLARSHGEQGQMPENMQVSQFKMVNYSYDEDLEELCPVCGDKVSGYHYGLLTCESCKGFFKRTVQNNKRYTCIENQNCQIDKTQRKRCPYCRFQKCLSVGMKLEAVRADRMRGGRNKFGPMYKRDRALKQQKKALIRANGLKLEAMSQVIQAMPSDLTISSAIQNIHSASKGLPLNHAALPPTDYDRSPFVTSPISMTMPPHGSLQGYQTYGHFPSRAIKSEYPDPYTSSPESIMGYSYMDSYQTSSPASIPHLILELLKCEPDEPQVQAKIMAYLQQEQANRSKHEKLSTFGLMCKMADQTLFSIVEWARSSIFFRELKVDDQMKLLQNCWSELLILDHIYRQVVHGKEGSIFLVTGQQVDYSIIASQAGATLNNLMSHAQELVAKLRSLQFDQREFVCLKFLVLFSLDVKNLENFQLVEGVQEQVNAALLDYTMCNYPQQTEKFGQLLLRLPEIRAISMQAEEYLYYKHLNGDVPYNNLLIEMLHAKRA
Nuclear receptor coactivator 1 (Homo sapiens), sequence (Q15788 whole entry, looked up, the tested form may be a part): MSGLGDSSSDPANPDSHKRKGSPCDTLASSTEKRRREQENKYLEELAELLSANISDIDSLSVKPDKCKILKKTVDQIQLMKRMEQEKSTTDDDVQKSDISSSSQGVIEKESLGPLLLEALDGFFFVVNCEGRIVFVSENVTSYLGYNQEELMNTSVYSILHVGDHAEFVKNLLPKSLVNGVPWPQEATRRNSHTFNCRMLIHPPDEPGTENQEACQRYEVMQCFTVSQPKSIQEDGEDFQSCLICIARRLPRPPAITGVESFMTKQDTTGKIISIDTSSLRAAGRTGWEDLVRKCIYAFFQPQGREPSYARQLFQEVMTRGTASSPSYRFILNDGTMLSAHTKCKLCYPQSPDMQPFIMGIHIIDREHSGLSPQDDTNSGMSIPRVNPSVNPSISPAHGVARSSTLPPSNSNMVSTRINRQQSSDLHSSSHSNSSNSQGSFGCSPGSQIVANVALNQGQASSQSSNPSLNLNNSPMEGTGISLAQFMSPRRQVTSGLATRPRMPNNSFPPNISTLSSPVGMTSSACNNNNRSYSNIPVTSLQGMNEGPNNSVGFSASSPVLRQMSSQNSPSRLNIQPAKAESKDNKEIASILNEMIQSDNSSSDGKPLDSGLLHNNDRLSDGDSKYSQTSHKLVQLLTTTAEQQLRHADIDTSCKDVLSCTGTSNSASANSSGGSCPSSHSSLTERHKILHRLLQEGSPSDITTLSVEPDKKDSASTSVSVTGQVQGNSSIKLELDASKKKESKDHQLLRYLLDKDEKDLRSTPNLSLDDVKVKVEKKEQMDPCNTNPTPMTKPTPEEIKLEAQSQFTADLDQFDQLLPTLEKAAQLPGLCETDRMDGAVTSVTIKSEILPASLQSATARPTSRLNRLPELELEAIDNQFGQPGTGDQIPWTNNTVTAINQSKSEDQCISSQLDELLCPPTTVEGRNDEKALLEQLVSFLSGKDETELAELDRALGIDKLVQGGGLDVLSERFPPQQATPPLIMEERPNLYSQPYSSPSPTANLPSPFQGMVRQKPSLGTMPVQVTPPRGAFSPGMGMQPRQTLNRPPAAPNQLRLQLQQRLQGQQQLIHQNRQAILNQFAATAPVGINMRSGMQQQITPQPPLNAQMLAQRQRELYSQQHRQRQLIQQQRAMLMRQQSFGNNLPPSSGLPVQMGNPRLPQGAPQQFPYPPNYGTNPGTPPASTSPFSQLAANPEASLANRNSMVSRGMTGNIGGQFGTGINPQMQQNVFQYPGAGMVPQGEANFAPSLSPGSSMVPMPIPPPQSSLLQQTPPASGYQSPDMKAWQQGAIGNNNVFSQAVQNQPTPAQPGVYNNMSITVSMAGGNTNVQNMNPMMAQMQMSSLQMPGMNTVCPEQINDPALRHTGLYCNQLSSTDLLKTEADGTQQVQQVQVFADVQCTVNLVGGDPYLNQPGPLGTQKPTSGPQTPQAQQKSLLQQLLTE
Steroidogenic factor 1 (Homo sapiens), sequence (Q13285 whole entry, looked up, the tested form may be a part): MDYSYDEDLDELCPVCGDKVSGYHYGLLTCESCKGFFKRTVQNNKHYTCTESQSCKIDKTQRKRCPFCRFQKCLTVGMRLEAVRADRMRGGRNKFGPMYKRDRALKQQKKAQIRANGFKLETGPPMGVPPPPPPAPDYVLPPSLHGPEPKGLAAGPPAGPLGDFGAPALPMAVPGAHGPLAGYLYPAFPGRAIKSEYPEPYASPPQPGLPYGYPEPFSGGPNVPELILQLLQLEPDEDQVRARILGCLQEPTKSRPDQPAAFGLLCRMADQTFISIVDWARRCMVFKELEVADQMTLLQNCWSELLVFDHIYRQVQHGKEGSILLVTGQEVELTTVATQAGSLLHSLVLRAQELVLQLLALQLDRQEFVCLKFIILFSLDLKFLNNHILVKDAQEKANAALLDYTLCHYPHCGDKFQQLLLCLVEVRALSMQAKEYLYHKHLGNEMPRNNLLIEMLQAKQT
Nuclear receptor coactivator 3 (Homo sapiens), sequence (Q9Y6Q9 whole entry, looked up, the tested form may be a part): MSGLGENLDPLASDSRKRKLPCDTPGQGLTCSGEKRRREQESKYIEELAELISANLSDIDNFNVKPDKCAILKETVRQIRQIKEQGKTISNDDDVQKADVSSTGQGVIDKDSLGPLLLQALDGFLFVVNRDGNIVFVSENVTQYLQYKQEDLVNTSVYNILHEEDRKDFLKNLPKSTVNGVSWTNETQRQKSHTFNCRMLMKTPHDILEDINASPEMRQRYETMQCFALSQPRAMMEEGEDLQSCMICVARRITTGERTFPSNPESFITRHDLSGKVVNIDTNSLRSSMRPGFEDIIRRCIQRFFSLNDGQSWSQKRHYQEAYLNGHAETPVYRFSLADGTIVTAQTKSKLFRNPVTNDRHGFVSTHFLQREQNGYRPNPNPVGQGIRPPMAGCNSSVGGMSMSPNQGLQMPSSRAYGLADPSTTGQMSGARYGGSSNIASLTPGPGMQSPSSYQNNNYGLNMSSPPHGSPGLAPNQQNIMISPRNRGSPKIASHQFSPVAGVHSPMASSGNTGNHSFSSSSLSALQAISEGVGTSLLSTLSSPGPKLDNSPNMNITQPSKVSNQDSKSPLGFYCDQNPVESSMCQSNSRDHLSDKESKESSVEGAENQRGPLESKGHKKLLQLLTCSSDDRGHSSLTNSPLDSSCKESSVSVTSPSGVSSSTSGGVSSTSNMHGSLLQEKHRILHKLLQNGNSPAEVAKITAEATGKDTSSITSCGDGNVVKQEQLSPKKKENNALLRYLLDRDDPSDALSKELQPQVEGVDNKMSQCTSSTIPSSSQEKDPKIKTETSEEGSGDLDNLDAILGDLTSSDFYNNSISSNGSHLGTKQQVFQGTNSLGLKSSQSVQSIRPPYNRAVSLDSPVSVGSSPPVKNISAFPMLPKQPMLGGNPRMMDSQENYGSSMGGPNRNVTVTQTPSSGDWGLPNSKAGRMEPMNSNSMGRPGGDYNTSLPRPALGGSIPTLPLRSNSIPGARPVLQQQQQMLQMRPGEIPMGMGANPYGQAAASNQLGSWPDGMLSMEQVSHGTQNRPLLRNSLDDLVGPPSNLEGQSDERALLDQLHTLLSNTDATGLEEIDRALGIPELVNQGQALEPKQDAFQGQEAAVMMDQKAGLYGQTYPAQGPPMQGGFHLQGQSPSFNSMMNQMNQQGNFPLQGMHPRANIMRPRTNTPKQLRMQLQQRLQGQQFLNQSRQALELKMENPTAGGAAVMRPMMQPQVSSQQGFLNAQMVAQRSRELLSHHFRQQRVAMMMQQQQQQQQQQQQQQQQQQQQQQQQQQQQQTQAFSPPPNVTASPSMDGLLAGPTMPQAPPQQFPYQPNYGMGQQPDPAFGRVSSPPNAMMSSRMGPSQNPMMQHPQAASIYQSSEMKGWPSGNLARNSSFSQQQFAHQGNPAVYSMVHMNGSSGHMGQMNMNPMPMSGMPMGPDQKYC

| SMILES | inhibition [1] | inhibition [2] | inhibition [3] | inhibition [4] | inhibition [5] | inhibition [6] | inhibition [7] | inhibition [8] |
| --- | --- | --- | --- | --- | --- | --- | --- | --- |
| COc1ccc(NC(=O)c2sc(=O)n(Cc3ccc(F)c(Cl)c3)c2C)cc1OC | 24.2% | 61.6% (active) | 18.5% | 53.8% (active) | 54.3% (active) | 66.2% (active) | 70.5% (active) | 72.5% (active) |
| CCC(C)(C)c1ccc(OCCCC[n+]2cccc(C)c2C)c(C(C)(C)CC)c1 | 56.1% (active) | 72.2% (active) | 43.5% | 71% (active) | 58% (active) | 88.1% (active) | 85.2% (active) | 80.9% (active) |
| CCC(C)n1ncn(-c2ccc(N3CCN(c4ccc(O)cc4)CC3)cc2)c1=O (stereo not drawn) | 32.4% | 51.9% (active) | 20.6% | 54.8% (active) | 63.1% (active) | 76.7% (active) | 70.8% (active) | 73.1% (active) |
| CCCCCCCn1c2c(c(=N)c3c1CCC3)CCCC2 | 70.2% (active) | 81.8% (active) | 56.2% (active) | 83.4% (active) | 79.3% (active) | 110% (active) | 95.8% (active) | 98.2% (active) |
| CCCCCCCCCCn1c2c(c(=N)c3c1CCC3)CCC2 | 85.2% (active) | 89.5% (active) | 57.1% (active) | 89.7% (active) | 82.1% (active) | 108% (active) | 94.5% (active) | 95.2% (active) |
| CC(C)=CC(O)C/C(C)=C/COc1ccc2ccc(=O)oc2c1 (stereo not drawn) | 17.4% | 38.5% (active) | 0.43% | 40.6% (active) | -4.64% | 31.5% | 29.2% | -10.8% |
| O=C(c1ccccc1)c1nn(-c2ccc(Cl)cc2)c(=O)cc1C(F)(F)F | 65.3% (active) | 62.6% (active) | 21.8% | 51.2% (active) | 73.3% (active) | 72.6% (active) | 70% (active) | 74.8% (active) |
| CN(C)c1ccc(C=c2c3ccccc3n3c2c2c([n+]3C)CCCC2)cc1 | 75.3% (active) | 81.7% (active) | 55.7% (active) | 81.8% (active) | 79% (active) | 110% (active) | 94.3% (active) | 94.7% (active) |
| COc1ccc(-n2cc(-c3ccc(C)cc3)[n+]3c2SCC3)cc1 | 30.8% | 55.1% (active) | 22.8% | 51% (active) | 40.9% (active) | 83.5% (active) | 75.1% (active) | 74.9% (active) |
| CCC(=O)Nc1cccc(C(=O)/C=C/c2cc(Br)ccc2OC)c1 | 70.8% (active) | 62.1% (active) | 60.6% (active) | 59.4% (active) | 81.2% (active) | 105% (active) | 94.1% (active) | 82.9% (active) |
| CCOC(=O)c1cc2c(=Cc3ccc(N(C)C)cc3)c3ccccc3n2[n+]1C | 46.2% (active) | 63.4% (active) | 22.9% | 59.5% (active) | 49.3% (active) | 105% (active) | 85.7% (active) | 90.4% (active) |
| Cn1cc(/C=C/c2cc[n+](C)cc2)c2cc(Cl)ccc21 | 21.6% | 43.1% (active) | 21.5% | 38.8% (active) | 47.9% (active) | 81.2% (active) | 78.8% (active) | 73.9% (active) |
| CC1CCc2nc(NC(=O)CSc3nc4ccccc4o3)sc2C1 (stereo not drawn) | 14.2% | 15.8% | -11.1% | -33.6% | 5.74% | -27.5% | 7.34% | -33.5% |
| CC(=NNC(=S)N1CCN(C2CCCCCC2)CC1)c1ccccn1 | 50% (active) | 83.7% (active) | 66.2% (active) | 71% (active) | 81.8% (active) | 98.5% (active) | 85.4% (active) | 65.2% (active) |
| COc1cccc(/C=N\NC(=O)c2ccc(Cn3cc(Br)c([N+](=O)[O-])n3)o2)c1O | 33% | 38.4% (active) | 35% | 29.9% (active) | 63.8% (active) | 74.5% (active) | 71.3% (active) | 73.2% (active) |
| O=C(NCc1ccccc1)c1cccc(NC(=O)c2ccco2)c1 | 18.4% | 50.7% (active) | 26.9% | 48.9% (active) | 35.5% (active) | 51.6% (active) | 51.1% (active) | 68.5% (active) |
| COC(=O)c1cc(O)cc(OC)c1Oc1cc(C)cc(O)c1C(=O)O | 13.8% | 62.9% (active) | 54.2% (active) | 60.2% (active) | 56.5% (active) | 73% (active) | 66.9% (active) | 65.5% (active) |
| CCOc1cc(/C=C2\CN(CC)C/C(=C\c3ccc(O)c(OCC)c3)C2=O)ccc1O | 65.4% (active) | 62.4% (active) | 4.46% | 51.8% (active) | 47.3% (active) | 91.2% (active) | 87.2% (active) | 82.6% (active) |

| SMILES | inhibition [1] | inhibition [2] | inhibition [3] | inhibition [4] | inhibition [5] | inhibition [6] | inhibition [7] | inhibition [8] |
| --- | --- | --- | --- | --- | --- | --- | --- | --- |
| COc1ccc(C(=O)Nc2cnn(Cc3ccc(Cl)cc3)c2)cc1OC | 26.3% | 52.7% (active) | 23.3% | 51% (active) | 45% (active) | 51.8% (active) | 64% (active) | 63.1% (active) |
| CC[n+]1ccc(/C=C/c2c[nH]c3ccccc23)cc1 | 8.39% | 22.7% | -16.8% | 25.5% (active) | 18% | 65% (active) | 55.9% (active) | 60.8% (active) |
| Cc1ccc2ccc3cccnc3c2n1 | -1.81% | 18.9% | 12% | 24.6% | 30.6% (active) | 50.2% (active) | 54.5% (active) | 37.3% (active) |
| CCN(CC)c1ccc2nc3ccc(N)cc3[n+](-c3ccccc3)c2c1 | 81.2% (active) | 79.9% (active) | 52.3% (active) | 81.5% (active) | 75.2% (active) | 111% (active) | 89.2% (active) | 92.6% (active) |
| COc1ccc(C(=O)Nc2nc3ccccc3s2)c(OC)c1 | 92.8% (active) | 91.5% (active) | 84.7% (active) | 87.5% (active) | 93.4% (active) | 93.9% (active) | 92.3% (active) | 90.2% (active) |
| CCN(CC)CCCNc1nc2ccccc2c2[nH]c3ccc(OC)cc3c12 | -19.2% | 49% (active) | -3.04% | 48.8% (active) | 30.1% (active) | 44.4% (active) | 60.5% (active) | 71.7% (active) |
| COc1ccccc1C(=O)Nc1nc(-c2ccc(S(=O)(=O)N3CCOCC3)cc2)cs1 | 68% (active) | 82.1% (active) | 41.6% | 74.5% (active) | 78.5% (active) | 98.4% (active) | 83.7% (active) | 92.2% (active) |
| COc1ccc(-c2oc3ccc(N4CCOCC4)cc3c2C#CCO)cc1 | 10.8% | 21.3% | -22.7% | 18.5% | 54.3% (active) | 55.7% (active) | 62% (active) | 53.4% (active) |
| Cc1onc(-c2ccccc2)c1C(=O)NC(=S)NNC(=O)c1ccccc1O | 54.8% (active) | 82% (active) | 66.5% (active) | 77.6% (active) | 70% (active) | 96.8% (active) | 83.4% (active) | 83.3% (active) |
| OCC1OC(n2cnc3c(NCc4ccco4)ncnc32)C(O)C1O (stereo not drawn) | 71.1% (active) | 53.4% (active) | 33.5% | 48.7% (active) | 65.1% (active) | 60.3% (active) | 85.7% (active) | 67.7% (active) |
| CCC(C)N(CC(=O)Nc1cccc(C)c1C)C(=O)CCl (stereo not drawn) | 80% (active) | 67% (active) | 52% (active) | 71% (active) | 69.2% (active) | 84.8% (active) | 78.8% (active) | 77.9% (active) |
| COCCn1c(C)cc(C(=O)COC(=O)c2ccccc2Br)c1C | 71.7% (active) | 57% (active) | 46.2% | 36.7% (active) | 57.1% (active) | -4.05% | 50.9% (active) | 16.6% |
| Cc1cccc2sc(NNC(=O)c3ccc(S(=O)(=O)N4CC(C)CC(C)C4)cc3)nc12 (stereo not drawn) | 31% | 23.7% | 32.8% | 34% (active) | 25% | 45% (active) | 36.2% | 40.9% (active) |
| O=c1[nH]cnc2c1nnn2C1OC(CO)C(O)C1O (stereo not drawn) | 59% (active) | 15.3% | -5.97% | 17% | 69.7% (active) | 78.6% (active) | 71.1% (active) | 27.1% |
| CCCC(=O)NC(c1ccc(C)cc1)c1ccc2cccnc2c1O (stereo not drawn) | 73.8% (active) | 61.9% (active) | 61.4% (active) | 79% (active) | 86.1% (active) | 103% (active) | 90.8% (active) | 83.1% (active) |
| CC(C)(C)c1ccc(/C=N/Nc2ccc(C(=O)O)cc2)cc1 | 28.4% | 32.6% (active) | 13.3% | 13.9% | -5.93% | -189% | -79.9% | -20.1% |
| COc1ccc(NC(=O)c2sc(=O)n(Cc3cccc(C(F)(F)F)c3)c2C)cc1OC | 24.9% | 57.4% (active) | 19% | 52.7% (active) | 46% (active) | 67.8% (active) | 69% (active) | 73.9% (active) |
| c1ccc2cc3c(NCCN4CCOCC4)ccnc3cc2c1 | 22.8% | 44.7% (active) | 38.6% | 45.4% (active) | 35.6% (active) | 83.1% (active) | 55.6% (active) | 55.8% (active) |
